Screening results deposited in PubChem by several laboratories.
TROY signal inh: inhibitors of TROY-dependent NF-kB signaling; Q293 LMP1-TROYcd NF-kB luciferase reporter, 4 h; inhibition, % at 10 µM; hit rate 0.98% among 360,000;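 active = compounds whose plate-normalised and pattern-corrected inhibition of the luciferase reporter signal at the single screening dose is 50% or more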
TWEAK Fn14 block: blocks TWEAK-Fn14 interaction in a reporter cell assay; inhibition, % at 10 µM; TWEAK-stimulated Fn14 reporter cells, luciferase luminescence, 8 h; hit rate 2% among 360,000; in the data active = inhibition above about 50%
LMP1 NFkB inh: reduces LMP1-driven NF-kappaB luciferase signal; LMP1-induced NF-kappaB luciferase reporter cells, luminescence; inhibition, % at 12.5 µM; hit rate 0.69% among 350,000; in the data active = inhibition above about 41%
TRPM1 prom inh: MITF TRPM1 promoter inhibition in SK-MEL-5 cells | SK-MEL-5 TRPM1 promoter luciferase, 24 h | inhibition, % at 12.5 µM | hit rate 0.83% among 330,000;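 active = mean inhibition across replicates of 60% or more, whatever share of single replicates reaches that level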
HIF-2a inh: inhibitors of HIF-2a | inhibition, % at 18.8 µM | hit rate 0.72% among 360,000 | 786-0 RCC cells HIF-2a reporter, luciferase luminescence, overnight;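 active = inhibition of the luminescence signal of 40% or more relative to plate controls, in a single-dose primary screen at 18.75 µM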
Peg3 prom inh: Peg3 promoter activity inhibition. hit rate 1.7% among 360,000. AID 588405. HeLa PEG-Prom luciferase reporter, luminescence, overnight. inhibition, % at 20 µM;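 active = inhibition of at least 50% at 20 µM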
Hits are given with their value; – = inactive; · = no result shown. Hits are enriched below; roughly 4% of the tested compounds scored in any of these assays.

SMILES	TROY signal inh	TWEAK Fn14 block	LMP1 NFkB inh	TRPM1 prom inh	HIF-2a inh	Peg3 prom inh
NS(=O)(=O)c1cc(C(=O)Nc2ccc3c(c2)CCC3)ccc1Cl	–	–	–	–	–	–
C/C(=C/CCC(C)[C@H]1CC[C@@]2(C)C3=C(CC[C@]12C)[C@@]1(C)CCC(=O)C(C)(C)[C@@H]1CC3)C(=O)O (stereo partly drawn)	53	–	–	–	–	–
COc1ccc(NC(=O)Nc2ccc3c(c2)C(=O)N([C@H](C)CO)C[C@H](C)[C@@H](CN(C)S(=O)(=O)c2ccc(OC)cc2)O3)cc1	–	–	–	–	–	–
O=C1[C@@H]2Cc3c([nH]c4ccccc34)C(c3cccc(Br)c3)N2C(=O)CN1C1CCN(Cc2ccccc2)CC1 (stereo partly drawn)	–	–	–	–	–	96.0
Cc1ccsc1CN(C)CC(=O)Nc1ccccc1C(=O)NC1CC1	–	–	–	–	–	–
CC(C)c1ccc(CC(=O)N2CCC2(C)C(=O)NS(=O)(=O)c2cccc(OC(F)F)c2)cc1 (stereo not drawn)	–	–	·	·	–	–
CCOC(=O)COc1ccc(S(=O)(=O)N2CCN(C(=O)OCC)CC2)cc1	–	–	–	–	–	–
CCN1CCN(Cc2ccc(NC(=O)c3cc(NC(=O)c4nccnc4N)cc(OC)c3)cc2C(F)(F)F)CC1	–	–	–	73.1	–	–
c1ccc(-c2nnc(NC3=NCCC3)o2)cc1	–	53	–	–	–	–
CC(C)C(=O)N1CCC1(C)C(=O)Nc1ccc(-n2cccc2)cc1 (stereo not drawn)	–	–	·	·	–	–
N#CCC(=O)N/N=C/c1ccc(Sc2nc3ccccc3s2)o1	–	–	–	–	–	–
CCN(Cc1ccc(OC)c(F)c1)C(=O)/C=C/c1ccc(S(=O)(=O)N2CCOCC2)cc1	–	–	–	–	–	–
CC(CO)NS(=O)(=O)c1cc(Cl)ccc1F (stereo not drawn)	–	–	–	·	–	–
Cc1cc(/C=C(\C#N)C(=O)Nc2ccc(F)cc2)c(C)n1-c1ccc(N2CCOCC2)c([N+](=O)[O-])c1	–	53.4	–	–	–	–
O=c1cc(NCc2ccccc2)nc2ccccn12	–	–	–	–	–	–
OC(CNCCc1ccc(Cl)cc1)COc1cc(Cl)ccc1Cl (stereo not drawn)	–	–	–	–	–	103.9
CC(C)C[C@H]1CNC(=S)N1CC1CCCN1C[C@H](Cc1ccccc1)N1C[C@H](Cc2ccc(O)cc2)N(CC2CCCCCC2)C1=S (stereo partly drawn)	–	–	–	–	–	66.4
COc1ccccc1-c1c(C)c(C)nc(N)c1C#N	–	–	–	–	–	–
CCOc1ccc(Cl)cc1-c1cc(C(=O)NCc2ccccc2OC)[nH]n1	–	–	·	·	–	–
COc1cccc2c1C(=O)c1c(O)c3c(c(O)c1C2=O)C[C@](O)(C(C)=O)C[C@H]3O[C@@H]1C[C@@H](N)[C@@H](O)[C@@H](C)O1	77.3	97.2	91.4	88.2	–	105.0
Cn1nc(-c2ccccc2)cc1NC(=O)c1ccc(Cl)cc1	–	–	–	–	–	–
C[C@H](NC(=O)c1ccccc1Cl)C(=O)OCc1cn2cc(Cl)ccc2n1	–	–	–	–	–	–
COc1ccc(C(=O)c2ccc(Cl)cc2)c(OC)c1OC	–	–	–	–	–	–
CN(C(=S)NC(=O)c1ccc(Cl)cc1)C1CCCCC1	–	–	–	–	–	–
Cc1cc(N/N=C/c2ccccc2O)nc(-c2ccccc2O)n1	–	–	–	–	–	–
SMILES	TROY signal inh	TWEAK Fn14 block	LMP1 NFkB inh	TRPM1 prom inh	HIF-2a inh	Peg3 prom inh
CC(C)C(c1nnnn1C(C)(C)C)N1CCC(Cc2ccccc2)CC1 (stereo not drawn)	–	–	–	–	–	–
CC(=O)NC(=S)Nc1ccccc1N1CCN(C(=O)c2ccccc2)CC1	–	–	–	–	–	–
COc1cc(OC)cc(C(=O)O/N=C(\N)c2ccccn2)c1	–	–	·	·	–	–
CC1CC(C)CN(S(=O)(=O)c2ccc(NC(=O)CCN3C(=O)C4CC=CCC4C3=O)cc2)C1 (stereo not drawn)	–	–	72	–	–	–
COc1cccc(CNC(=O)COC(=O)c2ccc(Cl)s2)c1	–	–	–	–	–	–
COc1ccc(S(=O)(=O)N2CCCCCC2)cc1NC(=O)CN1C(=O)CNC1=O	–	–	–	–	–	–
Cc1cc(C)c(OCC(=O)OCC(=O)NNC(=O)c2ccccc2F)c(C)c1	–	–	–	–	–	–
OC(CNCCc1ccc(Cl)cc1)COc1ccc2ccccc2c1 (stereo not drawn)	–	–	–	–	–	66.7
CNc1nc(N/N=C/c2cc3c(cc2[N+](=O)[O-])OCO3)nc(Nc2ccccc2)n1	–	–	–	–	–	86.5
COC(=O)Nc1ccc(S(=O)(=O)N2CCCc3ccccc32)cc1	–	52.8	–	–	–	–
CN(C1=C(NC(=O)c2ccccc2)C(=O)c2ccccc2C1=O)C1CCS(=O)(=O)C1 (stereo not drawn)	–	–	–	103	–	–
Cc1ccnc(NCc2ccc(Cl)cc2)c1	–	–	–	–	–	–
Cc1cccc(-n2c(SCC(N)=O)nc3c(c2=O)C2(CCCC2)Cc2ccccc2-3)c1	50.5	–	–	–	–	–
CNc1ccc(Br)cc(C(=O)/C=C/c2ccc(Cl)cc2Cl)c1=O	–	–	–	–	–	62
CCS(=O)(=O)c1nc(S(=O)(=O)c2ccc(Cl)cc2)c(N2CCC(O)CC2)s1	–	–	–	–	–	–
Cc1occc1C(=O)N/N=C/c1ccc(N(C)C)cc1	–	72	–	–	–	–
N=C1N(c2ccccc2)C(=S)C(=Nc2ccccc2)N1c1ccccc1	–	–	–	–	–	74
COc1ccc(CNC(=O)CCNC(=O)C2CCN(S(=O)(=O)c3ccc(OC)cc3)CC2)cc1	–	–	–	·	–	–
O=C(O)c1c(F)c(F)cc2ccccc12	–	107	–	–	–	–
COCCOC(=O)C1=C(C)NC2=C(C(=O)CC(C)(C)C2)C1c1cc2c(cc1Br)OCO2 (stereo not drawn)	–	60	–	–	–	–
Nc1c(C(=O)Nc2ccc(S(=O)(=O)N3CCCC3)cc2)sc2nc3ccc(OC(F)(F)F)cc3cc12	–	–	–	83	–	–
CC(C)[C@H]1C(=O)Nc2ccccc2N1C(=O)N[C@@H](Cc1ccccc1)C(=O)N[C@H](C(=O)O)c1ccccc1	–	–	–	–	–	–
COc1ccc(-c2ccc3[nH]c4c(c3c2)CCN2C(=O)[C@@H]([C@H](C)O)[C@@H](N(C)C(=O)Nc3cc(Cl)cc(Cl)c3)C[C@@H]42)cc1	–	–	–	·	–	–
COc1ccc(NC(=O)C2Cc3c(-c4ccc5c(c4)OCO5)ccnc3O2)cc1 (stereo not drawn)	–	–	·	·	–	–
CCOc1ccc(C(=O)Nc2ccc(C(=O)N3CCOCC3)cc2)c(OCC)c1	–	–	–	–	–	–
